# Data reported in the supplement of paper PMC11732987, “Enantioselective OTUD7B fragment discovery through chemoproteomics screening and high-throughput optimisation” (Communications Chemistry, 2025).
# A number with no mark means an inactive call.
# Columns and labels:
# Test in all cases: log2 ratio of Biotin-Ahx-Ub-VS probe labelling (fragment/DMSO); higher = less target engagement (more negative = stronger competition), active = hit call of the paper (q ≤ 0.05, log2 ratio ≤ -1)
# Settings in all cases: compound concentration: 200 uM; treatment time: 3 h
# [1] = target: T1, OTUD6B (UniProt Q8N6M0)
# T1 sequence (whole entry): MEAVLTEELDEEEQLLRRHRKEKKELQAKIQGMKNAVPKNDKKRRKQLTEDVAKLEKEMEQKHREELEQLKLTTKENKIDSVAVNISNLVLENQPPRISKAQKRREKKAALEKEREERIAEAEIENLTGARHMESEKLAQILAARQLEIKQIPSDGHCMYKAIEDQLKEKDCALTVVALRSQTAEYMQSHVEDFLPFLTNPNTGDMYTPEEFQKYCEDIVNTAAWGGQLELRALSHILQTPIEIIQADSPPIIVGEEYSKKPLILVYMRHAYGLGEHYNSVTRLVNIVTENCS
# Method in brief: (§1)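 Average log2 ratios of fragment over vehicle were obtained by unpaired t-test from global-median-normalised Spectronaut label-free quantities. Proteins with ≥2 unique peptides were included. HEK293T lysate (495 µg per sample) was treated in triplicate with fragment at 200 µM or vehicle for 3 h, then with Biotin-Ahx-Ub-VS at 0.5 µM final for 1 h, and labelled DUBs were NeutrAvidin-enriched and run by diaPASEF LC-MS/MS.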
# [2] = target: T2, OTUD7B (UniProt Q6GQQ9)
# T2 sequence (whole entry): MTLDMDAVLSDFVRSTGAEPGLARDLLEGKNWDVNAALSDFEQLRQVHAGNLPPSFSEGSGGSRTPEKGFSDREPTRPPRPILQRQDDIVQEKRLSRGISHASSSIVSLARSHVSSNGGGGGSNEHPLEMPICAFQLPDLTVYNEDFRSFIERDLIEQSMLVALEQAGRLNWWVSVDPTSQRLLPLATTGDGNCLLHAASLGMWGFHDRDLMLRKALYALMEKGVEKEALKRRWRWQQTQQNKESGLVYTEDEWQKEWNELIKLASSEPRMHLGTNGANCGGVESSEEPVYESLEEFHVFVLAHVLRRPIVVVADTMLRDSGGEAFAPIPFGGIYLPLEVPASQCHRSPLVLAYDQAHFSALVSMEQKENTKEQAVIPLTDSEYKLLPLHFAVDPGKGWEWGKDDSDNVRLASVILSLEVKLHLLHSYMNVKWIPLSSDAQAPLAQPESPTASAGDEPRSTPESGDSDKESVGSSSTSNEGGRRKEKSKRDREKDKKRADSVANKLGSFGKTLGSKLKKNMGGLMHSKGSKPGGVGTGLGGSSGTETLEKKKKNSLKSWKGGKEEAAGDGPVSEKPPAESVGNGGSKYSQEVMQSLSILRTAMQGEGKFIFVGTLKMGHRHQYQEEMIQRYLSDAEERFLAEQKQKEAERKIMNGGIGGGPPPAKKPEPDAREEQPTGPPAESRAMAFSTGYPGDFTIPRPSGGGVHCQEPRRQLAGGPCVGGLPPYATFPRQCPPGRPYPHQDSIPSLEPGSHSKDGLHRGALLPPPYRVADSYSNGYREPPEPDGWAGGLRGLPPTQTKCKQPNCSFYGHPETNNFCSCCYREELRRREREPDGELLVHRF
# Method in brief: as §1
# [3] = target: PRPF8 (UniProt Q6P2Q9)
# Method in brief: as §1
# [4] = target: T3, PSMD7 (UniProt P51665)
# T3 sequence (whole entry): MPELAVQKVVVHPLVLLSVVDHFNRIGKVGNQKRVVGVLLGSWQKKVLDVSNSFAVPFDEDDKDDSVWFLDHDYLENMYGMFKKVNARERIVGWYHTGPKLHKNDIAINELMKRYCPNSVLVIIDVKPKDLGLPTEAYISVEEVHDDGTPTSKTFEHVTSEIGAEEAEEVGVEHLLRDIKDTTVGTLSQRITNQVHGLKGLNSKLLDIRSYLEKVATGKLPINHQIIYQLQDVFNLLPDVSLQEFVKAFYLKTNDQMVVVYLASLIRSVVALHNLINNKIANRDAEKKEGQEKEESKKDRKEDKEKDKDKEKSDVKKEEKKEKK
# Method in brief: as §1
# [5] = target: UCHL1 (UniProt P09936)
# Method in brief: as §1
# [6] = target: T4, UCHL3 (UniProt P15374)
# T4 sequence (whole entry): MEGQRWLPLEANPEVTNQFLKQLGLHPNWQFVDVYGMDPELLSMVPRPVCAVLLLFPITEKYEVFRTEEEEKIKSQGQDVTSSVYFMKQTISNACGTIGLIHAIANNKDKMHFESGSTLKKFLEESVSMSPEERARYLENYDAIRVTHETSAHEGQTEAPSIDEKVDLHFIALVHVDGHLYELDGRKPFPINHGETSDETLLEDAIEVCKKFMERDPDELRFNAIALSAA
# Method in brief: as §1
# [7] = target: T5, UCHL5 (UniProt Q9Y5K5)
# T5 sequence (whole entry): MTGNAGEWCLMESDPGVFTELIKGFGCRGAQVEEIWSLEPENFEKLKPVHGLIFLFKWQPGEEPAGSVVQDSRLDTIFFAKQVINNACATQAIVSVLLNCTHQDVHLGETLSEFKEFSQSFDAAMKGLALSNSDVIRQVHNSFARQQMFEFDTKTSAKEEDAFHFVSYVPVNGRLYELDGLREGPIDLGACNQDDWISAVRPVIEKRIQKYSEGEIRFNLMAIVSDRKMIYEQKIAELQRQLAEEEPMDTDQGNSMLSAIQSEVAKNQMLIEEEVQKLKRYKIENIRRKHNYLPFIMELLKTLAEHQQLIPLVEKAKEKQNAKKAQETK
# Method in brief: as §1
# [8] = target: USP10 (UniProt Q14694)
# Method in brief: as §1
# [9] = target: T6, USP15 (UniProt Q9Y4E8)
# T6 sequence (whole entry): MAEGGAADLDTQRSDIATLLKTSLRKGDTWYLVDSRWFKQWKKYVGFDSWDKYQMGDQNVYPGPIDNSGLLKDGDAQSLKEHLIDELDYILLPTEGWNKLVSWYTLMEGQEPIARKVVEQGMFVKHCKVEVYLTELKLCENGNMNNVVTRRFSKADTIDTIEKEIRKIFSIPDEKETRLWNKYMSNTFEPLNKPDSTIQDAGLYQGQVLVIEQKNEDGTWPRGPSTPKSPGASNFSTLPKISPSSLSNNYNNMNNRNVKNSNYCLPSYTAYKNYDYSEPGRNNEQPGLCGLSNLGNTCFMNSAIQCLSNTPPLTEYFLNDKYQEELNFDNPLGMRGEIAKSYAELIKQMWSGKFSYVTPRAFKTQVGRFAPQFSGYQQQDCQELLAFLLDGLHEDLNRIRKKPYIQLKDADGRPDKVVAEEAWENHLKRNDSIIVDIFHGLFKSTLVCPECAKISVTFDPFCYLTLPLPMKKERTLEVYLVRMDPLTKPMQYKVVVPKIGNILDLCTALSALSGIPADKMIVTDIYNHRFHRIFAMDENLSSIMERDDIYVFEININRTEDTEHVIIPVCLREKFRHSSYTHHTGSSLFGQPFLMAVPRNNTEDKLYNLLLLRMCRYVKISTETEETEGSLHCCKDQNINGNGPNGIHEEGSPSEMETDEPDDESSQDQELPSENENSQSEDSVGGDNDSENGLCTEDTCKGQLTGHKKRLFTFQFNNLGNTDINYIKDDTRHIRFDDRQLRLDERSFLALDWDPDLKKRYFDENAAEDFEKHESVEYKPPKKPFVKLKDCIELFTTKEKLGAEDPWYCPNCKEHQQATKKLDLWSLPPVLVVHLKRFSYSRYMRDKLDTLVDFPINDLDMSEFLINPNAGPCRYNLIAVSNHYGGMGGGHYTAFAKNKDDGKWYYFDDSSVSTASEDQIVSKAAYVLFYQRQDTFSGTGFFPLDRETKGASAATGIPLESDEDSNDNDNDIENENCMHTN
# Method in brief: as §1
# [10] = target: USP16 (UniProt Q9Y5T5)
# Method in brief: as §1
# UCHL1, sequence (P09936 whole entry, looked up): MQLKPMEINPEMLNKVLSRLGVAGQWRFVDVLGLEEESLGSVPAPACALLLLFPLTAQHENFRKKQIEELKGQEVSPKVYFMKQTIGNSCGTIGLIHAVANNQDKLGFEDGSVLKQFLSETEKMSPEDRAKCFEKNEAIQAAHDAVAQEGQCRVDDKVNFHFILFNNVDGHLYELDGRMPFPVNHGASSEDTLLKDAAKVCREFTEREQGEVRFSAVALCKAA
# USP16, sequence (Q9Y5T5 whole entry, looked up): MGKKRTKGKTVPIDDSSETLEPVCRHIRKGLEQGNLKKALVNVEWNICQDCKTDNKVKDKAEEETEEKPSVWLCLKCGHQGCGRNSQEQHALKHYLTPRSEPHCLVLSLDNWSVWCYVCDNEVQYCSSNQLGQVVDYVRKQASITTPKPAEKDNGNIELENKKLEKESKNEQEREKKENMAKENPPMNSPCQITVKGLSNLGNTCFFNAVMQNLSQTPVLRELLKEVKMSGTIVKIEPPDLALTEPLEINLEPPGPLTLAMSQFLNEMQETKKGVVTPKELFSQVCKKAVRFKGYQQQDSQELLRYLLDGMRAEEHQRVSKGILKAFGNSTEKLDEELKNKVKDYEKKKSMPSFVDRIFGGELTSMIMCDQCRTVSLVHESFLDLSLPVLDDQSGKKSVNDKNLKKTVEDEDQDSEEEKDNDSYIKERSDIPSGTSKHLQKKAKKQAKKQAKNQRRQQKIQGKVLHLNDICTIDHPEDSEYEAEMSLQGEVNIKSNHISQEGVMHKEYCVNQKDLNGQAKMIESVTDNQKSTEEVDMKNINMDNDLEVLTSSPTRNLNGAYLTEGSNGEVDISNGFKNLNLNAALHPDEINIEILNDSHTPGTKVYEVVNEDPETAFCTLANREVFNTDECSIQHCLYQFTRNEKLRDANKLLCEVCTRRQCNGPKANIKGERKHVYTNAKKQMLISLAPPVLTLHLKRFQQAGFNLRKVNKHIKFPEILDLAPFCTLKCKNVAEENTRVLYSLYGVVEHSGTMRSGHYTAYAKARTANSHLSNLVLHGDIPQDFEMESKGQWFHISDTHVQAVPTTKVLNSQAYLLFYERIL
# USP10, sequence (Q14694 whole entry): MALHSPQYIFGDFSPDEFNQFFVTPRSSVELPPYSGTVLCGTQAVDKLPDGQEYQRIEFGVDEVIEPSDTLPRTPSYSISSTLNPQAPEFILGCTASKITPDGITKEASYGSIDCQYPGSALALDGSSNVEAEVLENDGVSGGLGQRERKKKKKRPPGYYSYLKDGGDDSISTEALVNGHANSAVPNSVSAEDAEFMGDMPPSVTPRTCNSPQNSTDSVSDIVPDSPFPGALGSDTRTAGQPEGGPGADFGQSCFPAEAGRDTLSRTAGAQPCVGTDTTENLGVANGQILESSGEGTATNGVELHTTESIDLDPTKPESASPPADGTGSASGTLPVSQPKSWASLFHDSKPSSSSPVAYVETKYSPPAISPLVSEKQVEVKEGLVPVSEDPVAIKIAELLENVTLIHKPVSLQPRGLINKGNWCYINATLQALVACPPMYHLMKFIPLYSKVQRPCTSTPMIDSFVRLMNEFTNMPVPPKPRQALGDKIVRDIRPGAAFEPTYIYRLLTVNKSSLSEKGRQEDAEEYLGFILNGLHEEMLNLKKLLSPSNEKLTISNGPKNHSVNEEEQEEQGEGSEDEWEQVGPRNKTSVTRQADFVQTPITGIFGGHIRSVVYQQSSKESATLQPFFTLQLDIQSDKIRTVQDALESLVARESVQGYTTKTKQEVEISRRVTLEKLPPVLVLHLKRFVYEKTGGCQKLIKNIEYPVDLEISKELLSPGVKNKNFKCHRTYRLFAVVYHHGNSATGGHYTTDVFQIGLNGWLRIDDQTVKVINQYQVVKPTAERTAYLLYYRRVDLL
compound,measurement,setting,value
O=C(CN1CCN(C(=O)CCl)CC1)Nc1cccc(F)c1,log2 ratio of Biotin-Ahx-Ub-VS probe labelling,[1],-0.321
same,log2 ratio of Biotin-Ahx-Ub-VS probe labelling,[2],-0.452
same,log2 ratio of Biotin-Ahx-Ub-VS probe labelling,[3],-0.19
same,log2 ratio of Biotin-Ahx-Ub-VS probe labelling,[4],-0.137
same,log2 ratio of Biotin-Ahx-Ub-VS probe labelling,[5],-1.08 (active)
same,log2 ratio of Biotin-Ahx-Ub-VS probe labelling,[6],-0.122
same,log2 ratio of Biotin-Ahx-Ub-VS probe labelling,[7],-0.336
same,log2 ratio of Biotin-Ahx-Ub-VS probe labelling,[8],0.0386
same,log2 ratio of Biotin-Ahx-Ub-VS probe labelling,[9],-0.225
same,log2 ratio of Biotin-Ahx-Ub-VS probe labelling,[10],-0.245
